High-throughput results: PubChem, National Center for Advancing Translational Sciences (NCATS)
Hits are enriched below; roughly 10% of the tested compounds scored in any of these assays.
SW480 rerep: A quantitative high throughput screen for small molecules that induce DNA re-replication in SW480 colon adenocarcinoma cells; SW480 DNA re-replication, Hoechst DNA content imaging, 48 h; Potency, µM (top dose mostly 46.1 µM), inactives show at the highest dose re-replication activation, hits mostly activators; 1.8% of 340,000 active; AID 624297, 2012; further: % of control where 0% means no effect; nearly all actives have a fitted effect of over 55% in size
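250 cells/well; 23 nL cpd via pin tool; 48 hr, 37 C, 5% CO2; Hoechst 40 min; imager read of total nuclear intensity, ex 405/em 500-530 nm.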
KB-3-1 cytotox: qHTS assay for MDR1-selective chemotherapeutics: Primary screen using the parental adenocarcinoma cell KB-3-1; KB-3-1 viability, CellTiter-Glo ATP luminescence, 72 h; Potency, µM (highest dose often 46.1 µM), usual class: cytotoxic; 1.4% of 400,000 active; further: on the % scale 0 is the no-effect control and ±100 the full control effect; nearly all actives have a fitted effect of over 60% in size
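Cells are dispensed, compounds pinned in, plates held at 37 °C for 72 h, then CellTiter-Glo is added and luminescence read after 10 minutes. Cell line: parental KB-3-1 in phenol-red-free DMEM, 10% FBS.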
MCF10A rereplic: A quantitative high throughput screen for small molecules that induce DNA re-replication in MCF 10a normal breast cells | 2.9% of 350,000 active | MCF 10A DNA re-replication, Hoechst nuclear intensity, 48 h | AID 624296, 2012 | Potency, µM (titrated, usually from 46.1 µM), for inactives: top-dose activity, positive = re-replication, hits mostly activators; further: % of control where 0% means no effect; nearly all actives have a fitted effect of over 50% in size
RORgamma inh: qHTS for inhibitors of ROR gamma transcriptional activity | Nuclear receptor ROR-gamma (Mus musculus), P51450 | Drosophila S2 Gal4-RORgamma UAS-luciferase reporter, 20 h | Potency, µM (series often up to 53.6 µM), for the others: top-dose activity change, negative = inhibition, most hits filed as inhibitors | 5.4% of 310,000 active; further: on the % scale 0 is the no-effect control and ±100 the full control effect; nearly all actives have a fitted effect of over 60% in size
Target sequence (P51450 whole entry, looked up, the tested form may be a part): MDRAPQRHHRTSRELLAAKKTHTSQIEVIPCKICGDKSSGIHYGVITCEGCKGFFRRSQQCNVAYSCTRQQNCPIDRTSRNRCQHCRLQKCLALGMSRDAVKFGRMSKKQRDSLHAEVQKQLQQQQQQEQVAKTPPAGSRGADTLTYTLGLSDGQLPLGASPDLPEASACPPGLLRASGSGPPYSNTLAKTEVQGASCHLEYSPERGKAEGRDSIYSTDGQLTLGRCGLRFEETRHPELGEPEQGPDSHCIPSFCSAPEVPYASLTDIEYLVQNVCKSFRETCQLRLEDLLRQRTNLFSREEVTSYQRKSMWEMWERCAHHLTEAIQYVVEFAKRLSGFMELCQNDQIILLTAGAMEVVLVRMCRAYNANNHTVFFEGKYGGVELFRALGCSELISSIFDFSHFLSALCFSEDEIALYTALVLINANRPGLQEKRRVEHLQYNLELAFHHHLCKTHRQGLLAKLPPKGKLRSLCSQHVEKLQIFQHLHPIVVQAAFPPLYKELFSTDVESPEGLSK
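Compounds are pin-transferred onto Drosophila Schneider cells expressing a copper-inducible Gal4–ROR gamma transactivation domain fusion. After 1 hr, copper sulfate is added to 700 uM final; luciferase is read 20 hr later.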
KB-V1 cytotox: qHTS assay for MDR1-selective chemotherapeutics: Primary screen using the drug-selected MDR subline cells KB-V1; Potency, µM (titrated, usually from 46.1 µM), usual class: cytotoxic; AID 1347076, 2019; KB-V1 MDR cells viability, CellTiter-Glo, 72 h; 3.4% of 400,000 active; further: on the % scale 0 is the no-effect control and ±100 the full control effect; nearly all actives have a fitted effect of over 60% in size
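Compound-treated KB-V1 multidrug-resistant cells, 72 h, 37 degrees C; viability by CellTiter-Glo. Fitted qHTS curves give the values.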
VP16 counter: VP16 counterscreen qHTS for inhibitors of ROR gamma transcriptional activity. Potency, µM (titrated, usually from 53.6 µM), without a hit: at the top dose activity, negative = inhibition, hits mostly inhibitors. Drosophila S2 Gal4-VP16 UAS-luciferase, luminescence, 20 h. 3.5% of 310,000 active;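 further: Gal4-VP16 expression switched on by copper sulfate through the metallothionein promoter; on the % scale 0 is the no-effect control and ±100 the full control effect; nearly all actives have a fitted effect of over 50% in size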
Active calls of the source: *; i = inactive; ? = inconclusive; . = no result shown; ! = a repeat was not active. The call rests on the fitted dose curve; in most records, active means well fitted curve in the direction sought with a large enough effect; inconclusive means small, poorly fitted or top-dose-only effect, or another doubt; inactive means no such curve, though single readings can be large; an effect the other way counts as inactive or inconclusive. Potency means the concentration at half of the fitted maximal effect.

SMILES	SW480 rerep	KB-3-1 cytotox	MCF10A rereplic	RORgamma inh	KB-V1 cytotox	VP16 counter
O=C(NCc1ccc(F)cc1)c1cc(C2CCCN(S(=O)(=O)c3ccccc3)C2)on1 (stereo not given)	.	i	.	.	i	.
CCN(CC)C(=O)/C(=C\c1cccc([N+](=O)[O-])c1)NC(=O)c1ccco1	-120.6%	i	-16.8%	24.0%	13µM*	3.9%
COc1ccc(-c2sc(Nc3ccccc3)n[n+]2-c2ccc(F)cc2)cc1Br	5.3%	i	3.2%	-42.8%	?	0.3%
CC(C)C[C@H]1COc2cc(N3CC[C@H](O)C3)ccc2S(=O)(=O)N1	.	i	.	.	?	.
Cc1cc(C)cc(-n2ncc3c2CCCC3NC(=O)C2(C(N)=O)CC2)c1 (stereo not given)	-4.2%	?	?	23.1%	?	-15.9%
CCCCOC(=O)c1c(C)oc2c1cc(NS(=O)(=O)c1cc(OC)ccc1OC)c1ccccc12	.	i	.	.	i	.
COc1ccc(CNc2ncnc3sccc23)cc1	-2.4%	?	-0.2%	?	?	?
CSCC[C@H](NC(=O)OC(C)(C)C)c1nnc(SCc2ccccc2)o1	5.6%	?	5.7%	-20.7%	9.2µM*	?
CCOC(=O)c1[nH]c(C)c(C(=O)Nc2cc(Cl)ccc2C)c1C	0.82µM*	?	?	-40.2%	0.461µM*	-2.5%
Cc1c(/C=N/NC(=O)CNc2ccccc2)c2ccccn2c1C(=O)c1ccc(Cl)cc1	-18.0%	i	6.8%	?	2.31µM*	-3.3%
COc1ccc(CCNC(=O)C(=O)NCC(c2cccs2)S(=O)(=O)c2ccccc2)cc1 (stereo not given)	.	i	.	.	i	.
COc1ccc(-c2csc3[nH]c(=S)n(-c4ccccc4)c(=O)c23)cc1OC	-2.7%	i	5.1%	2.51µM*	i	3.16µM*
COc1ccc(NC(=O)Nc2cccc(C)n2)cc1	15.2%	i	1.6%	0.1%	?	-2.8%
Cc1onc(-c2ccccc2)c1C(=O)NNC(=S)NC(=O)c1ccc(Br)cc1	?	i	?	4.47µM*	?	3.55µM*
CCN(CC)CCn1c(NC(=O)c2ccc(C)cc2)nc2ccccc21	0.6%	?	1.9%	?	?	?
CC(NC(=S)NC1CCCCC1)c1ccc(C(C)(C)C)cc1 (stereo not given)	29.3%	?	5.8µM*	1.58µM*	11.6µM*	2µM*
Cc1nc(NC(C)C)c2cnn(CCc3ccccc3)c2n1	3.8%	i	20.6µM*	?	?	16.3%
COc1cccc(CNC(=O)CCc2c(C)c3cc4c(C)coc4cc3oc2=O)c1	.	i	.	.	i	.
Oc1cccc(CN2CCN(c3ncc(Cc4ccccc4)cn3)CC2)c1	.	i	.	.	?	.
CC1Cc2cc(S(=O)(=O)NCCc3ccccc3)ccc2N1C(=O)C1CC1 (stereo not given)	8.3%	i	?	?	i	?
Cc1cc(C)c(NC(=O)CSc2nc3ccccc3nc2N2CCCCC2)c(C)c1	.	i	.	.	?	.
COc1ccc(Nc2nc3ccccc3n3cnnc23)cc1	-0.9%	i	?	-13.9%	13µM*	-17.5%
COc1ccc2nc(NC(=O)CN(c3ccc(C)cc3)S(=O)(=O)c3c(C)nn(C)c3C)sc2c1	?	i	6.9%	0.2%	?	17.8µM*
Cc1ccc(OCC(=O)Nc2nonc2-c2ccc(C)c(C)c2)cc1C	.	i	.	.	i	.
COc1ccc(C2C3=C(Nc4ncnn42)c2ccccc2CCC3)cc1 (stereo not given)	0.8%	i	?	-30.0%	i	-2.7%
SMILES	SW480 rerep	KB-3-1 cytotox	MCF10A rereplic	RORgamma inh	KB-V1 cytotox	VP16 counter
O=c1[nH][nH]c2cc(=O)n(-c3cccc(C(F)(F)F)c3)nc12	7.8%	i	-2.0%	-2.0%	?	-2.6%
O=C(c1sc2ccccc2c1Cl)N(Cc1ccccc1)C1CCS(=O)(=O)C1 (stereo not given)	1.4%	i	3.2%	37.4%	20.6µM*	0.6%
CC(NC(=O)CSc1nc(-c2cccc(Cl)c2)nc2cc(=O)[nH]n12)c1nc2ccccc2n1C (stereo not given)	.	i	.	.	i	.
COCCNC(=O)C1CCCN(S(=O)(=O)c2c(C)noc2/C=C/c2cccs2)C1 (stereo not given)	-19.5%	i	-0.1%	?	i	?
COc1cc(/C=C(/C#N)c2nc3ccccc3[nH]2)ccc1OCC(=O)Nc1ccccc1C	26.6%	?	18.4µM*	?	1.84µM*	-8.6%
c1ccc(Nc2ccccn2)nc1	0.7%	i	-2.0%	-3.3%	i	6.1%
CN(C)CCCN(C(=O)CCSc1ccccc1)c1nc2cc3c(cc2s1)OCO3	29.9%	?	?	?	?	-21.2%
CN(C)c1ncc2nc(-c3ccccc3)c(=O)n(-c3ccccc3)c2n1	.	.	.	-25.6%	.	-11.6%
CC1=C(C(=O)Nc2nc3ccccc3s2)C(c2ccco2)C(C#N)=C(SCC(=O)NC2CCCCC2)N1 (stereo not given)	18.4µM*	i	14.6µM*	41.3%	i	-6.1%
CCOC(=O)c1[nH]c2ccc(Br)cc2c1NC(=O)CCN1CCC(C(=O)OCC)CC1	?	?	25.9µM*	-0.9%	?	0.2%
CC1(C(=O)NCc2cccs2)Cc2c(-c3ccc4c(c3)OCO4)ccnc2O1 (stereo not given)	.	5.17µM*	.	.	?	.
COc1cc(-c2noc(C)c2C#Cc2ccc(N)cc2)cc(OC)c1OC	1.16µM*	0.82µM*!	?	18.6%	1.3µM*!	4.0%
CSc1nc2ccccc2cc1/C=C(\C#N)c1ccc(Cl)c(Cl)c1	?	i	7.31µM*	3.7%	i	-3.5%
CCCCN(CC)S(=O)(=O)c1ccc(C(=O)Nc2nnc(-c3cccs3)o2)cc1	?	8.2µM*	?	0.0282µM*	?	0.126µM*
CCOc1ccc(C(=O)CC(C(=O)O)N2CCN(Cc3ccccc3)CC2)cc1 (stereo not given)	20.7%	i	16.4µM*	.	i	.
Cc1ccc(OCC(=O)N/N=C\c2cn(C)c3ccccc23)c([N+](=O)[O-])c1	?	?	16.8%	11.2µM*	?	?
CC[C@H](C)N(C)C(=O)c1cc2ccccc2c(-c2ccccc2Cl)n1	.	.	.	33.8%	.	-1.3%
CCOC(=O)N1CCN(C(=O)CSCC(=O)Nc2nc(-c3ccc(-c4ccccc4)cc3)cs2)CC1	2.4%	?	13.0%	?	i	6.31µM*
